# In all, about 68,000 sequences were measured (“fluorescence intensity (a.u.)”: median about 9,100, highest 2% from about 16,000 on). The full list was thinned out, with the highest values kept by preference.
# Biological target: OsWRKY34 (Oryza sativa, UniProt Q0JBA9 1-250)
# Test: protein-binding microarray (RPBM); PBS, 2% BSA, 51.3 ng/ul salmon testes DNA, 50 uM zinc acetate, 200 nM TF, 25 C, 1 h; high values mean tight binding
# Details: protein: recombinant; tags: N-terminal polyhistidine and DsRed monomer fusion (pET32a); label: CyDye5-dUTP incorporated in the synthesized complementary strand; 3' TTTTT single-stranded linker to array surface; dsDNA, one strand shown
# Method in brief: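 The binding signal for each feature is its fluorescence intensity in arbitrary units. An Axon 4000B scanner was used to read a custom Agilent array that had been made double-stranded with Cy5-dUTP primer extension, blocked with 2% BSA, incubated at 25 °C for 1 h with 200 nM protein in PBS, 2% BSA, salmon testes DNA and 50 µM zinc acetate, and washed. The protein was an N-terminal polyhistidine–DsRed transcription factor fusion from E. coli BL21-CodonPlus, purified on Ni–NTA.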
# Chain of OsWRKY34 (Q0JBA9 entry or part of it): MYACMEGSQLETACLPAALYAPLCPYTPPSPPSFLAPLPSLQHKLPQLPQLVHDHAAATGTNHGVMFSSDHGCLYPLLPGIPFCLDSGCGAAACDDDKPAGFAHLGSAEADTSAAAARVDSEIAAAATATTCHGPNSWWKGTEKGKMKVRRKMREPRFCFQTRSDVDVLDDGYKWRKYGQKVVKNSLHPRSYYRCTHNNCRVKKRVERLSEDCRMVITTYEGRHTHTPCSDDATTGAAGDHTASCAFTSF
row,Sequence,binding signal
1,GAACTGCTCCCTCCATCCATAAATATTTGACGCCGTTGACCGGAGTCACCTAGTGCAG,11900 fluorescence intensity (a.u.)
2,ATAGTCATTTATTTTGTGCTCTCGTATTTTTTTTCTGTTTCGGAGTCACCTAGTGCAG,9540 fluorescence intensity (a.u.)
3,GTTGGGGTGGTTGGTTTGGGGATCCCCTGTTGTACCCTGCCGGAGTCACCTAGTGCAG,10700 fluorescence intensity (a.u.)
4,TTGTGAGTGTGTATGTGTTTATGGTGTGTAATTTTTTTTACGGAGTCACCTAGTGCAG,9320 fluorescence intensity (a.u.)
5,AGTGGATGAGTTTGAGTTTTAGGATTTAGTGGGGTATTATCGGAGTCACCTAGTGCAG,15100 fluorescence intensity (a.u.)
6,TAGGTGAGGGCGGTGCGCTTGTCGACGGGGTTGAAGGGGACGGAGTCACCTAGTGCAG,10700 fluorescence intensity (a.u.)
7,TCCCGACACCGGCTGTCCACTTCGCTCTGCTCCACGCCGCCGGAGTCACCTAGTGCAG,8660 fluorescence intensity (a.u.)
8,ATTCTAGTAGTAGTTGTTTATCTTTGTTCTGTTGTTTCTTCGGAGTCACCTAGTGCAG,8520 fluorescence intensity (a.u.)
9,CGTCCGTCTCCATCTGACACCTCCCAGTGCTTGCGCCCATCGGAGTCACCTAGTGCAG,8030 fluorescence intensity (a.u.)
10,CTTCGTGTTCGTCGTGGTCTCTTGTTTCTTCTTCTTCTTCCGGAGTCACCTAGTGCAG,22000 fluorescence intensity (a.u.)
11,CTATCAATTCGCTCTATTATGTCGCTCAATTCTCTCTCGCCGGAGTCACCTAGTGCAG,8650 fluorescence intensity (a.u.)
12,CCGGGTGGAGGGCGGGGAAGCGGCGGCGGAACTCCGGGCTCGGAGTCACCTAGTGCAG,8490 fluorescence intensity (a.u.)
13,GCCTGCGCCGATCCCCATCCATTCCGCGAGCGAGCGAGTGCGGAGTCACCTAGTGCAG,8160 fluorescence intensity (a.u.)
14,CCTGTAATACTTTTGTTAATTCGATCCTACTACATCTTTACGGAGTCACCTAGTGCAG,10400 fluorescence intensity (a.u.)
15,GGGGAAGGAGAAGAGGAAGGAGAGGGGAGGAGGAGGAGGGCGGAGTCACCTAGTGCAG,8870 fluorescence intensity (a.u.)
16,ACGACGAGGAGGCGGTGGTGGTCGTGCGCGGGGAGGAGTCCGGAGTCACCTAGTGCAG,9310 fluorescence intensity (a.u.)
17,GTTTCGTGGTGGTTGCTGGGCTTTTCGTTGGCGTGGGTGGCGGAGTCACCTAGTGCAG,11500 fluorescence intensity (a.u.)
18,TGACGCCGTTGACTTTTTCTTACATGTTTGACCATTCGTCCGGAGTCACCTAGTGCAG,36700 fluorescence intensity (a.u.)
19,TGTTGTTATGTTTTTGTCATGATCTCACAAGCAATGTACACGGAGTCACCTAGTGCAG,11000 fluorescence intensity (a.u.)
20,CTCACCTACCGCATCTGTGTTCCTTTTGCTTTCTTTCTTTCGGAGTCACCTAGTGCAG,18100 fluorescence intensity (a.u.)
21,CGACGAGCGAGAGGTAGGTGAGAGAGAGACGGGCGGCGAACGGAGTCACCTAGTGCAG,65100 fluorescence intensity (a.u.)

row,Sequence,binding signal
1,TCTTTTTTCTCTTCTTCTTCTCCTCCATTCCATTCCATTTCGGAGTCACCTAGTGCAG,8930 fluorescence intensity (a.u.)
2,CCACTTTTGCAGATTGCAGGGCGCGCAGTACTGCCGACAGCGGAGTCACCTAGTGCAG,18900 fluorescence intensity (a.u.)
3,CACACCTCGCCTCCTCCTCGGCTTGGATCTCGCCGCATCACGGAGTCACCTAGTGCAG,8210 fluorescence intensity (a.u.)
4,ATTCCGCGCGCCGCCGCCGTCGCCGCCGCCGACGTCGCCGCGGAGTCACCTAGTGCAG,8920 fluorescence intensity (a.u.)
5,TATTTCTATATGGACTTTGTTTTTTCTTTTTCTTCTTTTTCGGAGTCACCTAGTGCAG,13100 fluorescence intensity (a.u.)
6,CCGTTGACTTGGATTTGTTCCTTTTTCATTTTTTATCGTTCGGAGTCACCTAGTGCAG,14700 fluorescence intensity (a.u.)
7,TGTGTGGTAGTTCGGGGTGGACCTACTTCTAATTATTGGGCGGAGTCACCTAGTGCAG,14100 fluorescence intensity (a.u.)
8,TAATGTATGACGCCGTTGACTTTTTGATTAACGTTTGACCCGGAGTCACCTAGTGCAG,34800 fluorescence intensity (a.u.)
9,GCCGTCGCCGTCGCCGTCCTCCTCGTTGTCGTTGTCGTCGCGGAGTCACCTAGTGCAG,9000 fluorescence intensity (a.u.)
10,AAACTTCCCCGCGTACGATGACGCCAATACACATACATATCGGAGTCACCTAGTGCAG,10700 fluorescence intensity (a.u.)
11,GACGTGGCTATGGGTGGGCGTTGCGAGCCGGCATTTTATACGGAGTCACCTAGTGCAG,16400 fluorescence intensity (a.u.)
12,CATTTCTTATTTTGTTTTTGGGCTTTGATGTTTGGTTTCTCGGAGTCACCTAGTGCAG,8740 fluorescence intensity (a.u.)
13,TATATATATATATATATATATATATATATATATGGAGTATCGGAGTCACCTAGTGCAG,24600 fluorescence intensity (a.u.)
14,AGATTGGGTTTGGGTGGTGTGAGGATTGATTTGTTTTTTTCGGAGTCACCTAGTGCAG,17800 fluorescence intensity (a.u.)
15,GGTGGTGTTGTTGGTGGTGCAGTTCTTGGAGTCACATGGTCGGAGTCACCTAGTGCAG,10300 fluorescence intensity (a.u.)
16,GTGGGAGTGGCGGTGTCGGGTCCGGAACGAAACGGCGGGGCGGAGTCACCTAGTGCAG,10300 fluorescence intensity (a.u.)
17,AATTTTTTTTGGGGTTGCTGCTGTTTTTTTTGTGGAGGTTCGGAGTCACCTAGTGCAG,9450 fluorescence intensity (a.u.)
18,GTCTCTTCTCTTCTCTCGTGCAAGGCCGGCAGTGTACCGTCGGAGTCACCTAGTGCAG,9270 fluorescence intensity (a.u.)
19,GTTGACTTTTTTAAACATGTTGGACCGTTCGTCTTATTCACGGAGTCACCTAGTGCAG,9150 fluorescence intensity (a.u.)
20,CTTGCTCGTTGTAACTGTTTAATCTATTATGTTTTTTTTTCGGAGTCACCTAGTGCAG,11000 fluorescence intensity (a.u.)
21,AGAATTCCGATCGCCACCCCGCGGTTCTGCTCTCGCCGGCCGGAGTCACCTAGTGCAG,9150 fluorescence intensity (a.u.)
